Rows were chosen to be rich in hits. Some 2.4% of all compounds tested hit in one or more screens of this group.
Yeast superoxide: lowers age-related superoxide in aged yeast cells | actives 0.18% (n = 330,000) | superoxide response (% of plate mean), % at 10 µM | AID 2690 | S. cerevisiae aged cells, superoxide DHE fluorescence; stronger effect = lower value;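 active = superoxide response under a set limit, about three screen SD below normal, cut at about 65% in these data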;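 note: yeast aged for seven days with compound at 30 °C before DHE staining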
A3G deaminase: inhibitors of human APOBEC3G DNA deaminase; recombinant A3G, ssDNA deamination FAM/TAMRA fluorescence; inhibition, % at 20 µM; actives 0.28% (n = 330,000); AID 493012;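 active = inhibition of at least 40% at 20 µM, with no more than 30% in the related APOBEC3A deaminase screen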
Target sequence (Q9HC16 whole entry, looked up): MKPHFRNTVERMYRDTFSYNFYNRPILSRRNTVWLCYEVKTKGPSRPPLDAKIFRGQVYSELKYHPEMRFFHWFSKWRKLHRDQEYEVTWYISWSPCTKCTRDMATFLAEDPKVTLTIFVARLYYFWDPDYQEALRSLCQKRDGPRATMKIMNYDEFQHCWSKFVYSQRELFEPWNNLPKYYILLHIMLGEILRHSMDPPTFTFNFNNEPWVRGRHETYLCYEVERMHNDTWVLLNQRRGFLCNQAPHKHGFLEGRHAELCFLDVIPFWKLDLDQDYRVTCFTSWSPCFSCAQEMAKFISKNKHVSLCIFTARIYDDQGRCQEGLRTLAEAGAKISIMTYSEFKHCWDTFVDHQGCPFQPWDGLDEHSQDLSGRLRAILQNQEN
A3A deaminase: inhibitors of human APOBEC3A DNA deaminase; P31941; recombinant A3A, FAM/TAMRA ssDNA deamination fluorescence; inhibition, % at 20 µM; actives 0.41% (n = 330,000); AID 493011;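 active = at least 40% inhibition at 20 µM here, with at most 30% in a related deaminase screen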
Target sequence (P31941 whole entry, looked up): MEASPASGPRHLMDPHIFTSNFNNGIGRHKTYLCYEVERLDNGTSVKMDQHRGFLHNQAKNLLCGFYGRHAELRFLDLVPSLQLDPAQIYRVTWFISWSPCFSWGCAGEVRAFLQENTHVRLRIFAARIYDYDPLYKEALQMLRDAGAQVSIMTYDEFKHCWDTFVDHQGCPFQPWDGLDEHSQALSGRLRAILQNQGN
PfGluPho inh: PfG6PD (Plasmodium falciparum) enzyme inhibition; PfGluPho enzyme, NADPH resazurin-diaphorase fluorescence; inhibition, % at 20 µM; actives 0.78% (n = 350,000); AID 504690;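 active = inhibition reaching at least a set limit at 20 µM in the primary screen, cut at about 59% in these data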
M18AAP inhibitor: PfM18AAP enzyme inhibition | recombinant PfM18AAP, H-Glu-NHMec fluorogenic cleavage | inhibition, % at 7.35 µM | actives 1.2% (n = 290,000) | AID 1822;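 active = inhibition above the campaign mean inhibition over all tested compounds plus 3 SD, cut at about 28% in these data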
A number is an active result; . = inactive; / = no result given.

SMILES	Yeast superoxide	A3G deaminase	A3A deaminase	PfGluPho inh	M18AAP inhibitor
COc1ccc(NC(=O)CN(C)C(=O)c2cc(-c3cccs3)nn2-c2ccccc2)cc1	.	.	.	.	/
COc1cc(CN2CCC(C(=O)N3CCC(C)CC3)CC2)cc(Br)c1O	.	.	.	.	31
Cc1[nH]nc(Nc2ccc(O)cc2)c1[N+](=O)[O-]	.	.	.	.	31
Oc1ccccc1-c1n[nH]c(=S)n1Cc1ccco1	.	41	.	.	.
CCOc1cc(C(c2c(C)[nH][nH]c2=O)c2c(C)[nH][nH]c2=O)cc(Cl)c1O	.	.	.	.	32
C=CCc1cccc(/C=N/n2cnnc2)c1O	.	.	.	.	30
O=C1/C(=C\c2cccc(O)c2)SC(=S)N1Cc1ccccc1	.	.	.	.	.
O=C(NCc1n[nH]c(=S)n1-c1ccc(F)cc1)c1ccc(S(=O)(=O)N2CCOCC2)cc1	.	.	.	.	28
O=[N+]([O-])c1cc2c(cc1C=Nc1ccccc1)OCO2	.	.	.	87	.
C/C(=N\NC(=O)c1c(C)nc2ccccn12)c1ccc(O)cc1O	.	.	.	.	29
Cc1ccc(NC(=O)c2ccc3nc(N4CCOCC4)sc3c2)c(Cl)c1	.	.	.	.	29
CCOC(=O)c1c(-c2ccccc2)oc2ccc(OCC(O)CN(C)C)cc12 (stereo unspecified)	.	.	.	.	.
O=C1N[C@@H](Cc2cn(S(=O)(=O)c3c(F)c(F)c(F)c(F)c3F)c3ccccc23)C(=O)N[C@H]1Cc1ccccc1	.	.	.	/	/
COc1cccc(/C=N/Nc2nc3ccccc3[nH]2)c1O	.	.	.	.	29.9
CC(NCCN(C)C)C1CCC2C3CCc4cc(O)ccc4C3CCC12C (stereo unspecified)	/	/	/	.	/
CN1c2ccccc2Sc2cc(N)ccc21	.	.	.	.	37
CCN(C(=S)NC(=O)C1CC1)c1ccccc1	.	.	.	.	.
CCc1ccc(-c2cc(C(=O)N/N=C/c3c[nH]c4ccccc34)[nH]n2)cc1	.	.	.	.	.
CCOC(=O)c1cnc2c(-c3ccccc3)c(-c3ccccc3)nn2c1C	.	.	.	.	.
CCc1ccccc1NC(=O)c1ccc2nc(N3CCOCC3)sc2c1	.	.	.	.	.
Cc1ccc(S(=O)(=O)N2C[C@H]3n4c(=O)ccc(=O)n4C[C@H](OC(=O)NCc4ccccc4)[C@@]3(O)C2)cc1	/	/	/	.	/
O=C(Cn1cc(S(=O)(=O)N2CCCC2)c(S(=O)(=O)N2CCCC2)c1)NCc1ccco1	.	.	.	.	.
Cc1ccc(-c2cc(C(=O)O)c3cc(Br)ccc3n2)o1	.	.	.	75	.
O=C(CSCc1ccc(Cl)cc1)N/N=C/c1c(Cl)cccc1Cl	.	/	/	.	.
COc1cccc(NC(=S)Nc2ccc(O)cc2)c1	.	.	.	.	35
SMILES	Yeast superoxide	A3G deaminase	A3A deaminase	PfGluPho inh	M18AAP inhibitor
CCC(=O)c1ccc(OCC(O)CNC2CCCC2)cc1 (stereo unspecified)	.	.	.	.	.
CCN(CC)C(CNC(=O)CSc1nnnn1-c1ccc(C)c(C)c1)c1ccco1 (stereo unspecified)	64	.	.	.	/
CC(N=Cc1cccc(O)c1O)c1ccccc1 (stereo unspecified)	.	.	.	.	31
Cn1c(SCC(=O)c2ccc(-c3ccccc3)cc2)nnc1-c1ccco1	.	.	.	.	.
Clc1nssc1=Nc1ccccc1	/	/	/	77	.
CCc1nc(SCc2ccc(Cl)cc2)n[nH]1	.	.	.	.	.
COc1ccc(C2C(C#N)=C(N)Oc3cc(C)n(Cc4ccco4)c(=O)c32)cc1 (stereo unspecified)	.	.	.	.	.
CCOC(=O)Cn1ccc2cc(S(=O)(=O)N3CCCC3)ccc21	/	/	/	.	/
CCOC(=O)C1=C(Cc2ccc(F)cc2)C(=O)c2ccccc2C1=O	.	.	.	97.9	.
S=c1[nH]nc(-c2ccco2)n1-c1ccccc1Cl	.	42	.	.	.
CC1CCCN(CCCNC(=O)c2ccc3c(c2)N(Cc2ccccc2F)C(=O)c2ccccc2S3(=O)=O)C1 (stereo unspecified)	.	.	.	.	.
CCOC(=O)/C=C/[C@H]1CCc2cccc(Cl)c2O1	.	.	.	.	/
COc1ccc(/C=C2/CCC(CN3CCOCC3)C2=O)cc1 (stereo unspecified)	/	/	/	76	/
CCN1CCN(C(=S)c2ccc(SC)cc2)CC1	.	.	.	.	31
CN(CC(=O)Nc1cccc(C(F)(F)F)c1)C1=NS(=O)(=O)c2ccccc21	.	.	.	.	/
COc1ccc(NC(=S)Nc2ccc3snnc3c2)cc1	.	.	.	.	30
NC(=O)c1cc[n+](CC2=C(C(=O)O)N3C(=O)[C@@H](NC(=O)C(c4ccccc4)S(=O)(=O)[O-])[C@H]3SC2)cc1 (stereo partly specified)	.	.	.	71	.
Cn1c2ccccc2c2nnc(NN)nc21	.	.	.	.	30
Cc1cc(C2C(C#N)=C(N)OC3=C2C(=O)CCC3)c(C)s1 (stereo unspecified)	.	.	.	.	.
Clc1ccc(C2=CSC3=NCCN23)c(Cl)c1	.	.	.	.	/
CCN1CCN(C(=O)c2ccc(Cl)c(S(=O)(=O)N3CCCCC3)c2)CC1	.	.	.	.	.
Cc1[nH]c(=S)[nH]c(=O)c1Cc1ccccc1	.	.	.	.	31
C=CCc1cccc(/C=N/NC(=O)C[n+]2ccccc2)c1O	.	.	.	.	29
Cc1ccnn1-c1ccc(C(=O)N2CCCN(S(=O)(=O)c3ccc(F)cc3)CC2)cc1	.	.	.	.	/
O=C(NCCN1CCOCC1)NC1(C(F)(F)F)Oc2ccccc2O1	.	.	.	.	72
SMILES	Yeast superoxide	A3G deaminase	A3A deaminase	PfGluPho inh	M18AAP inhibitor
Oc1ccc(C2=CSC3=NCCN23)cc1O	.	.	.	.	55
COc1ccc2c(c1)C(=NNc1ccc(C(=O)O)cc1)c1cc(OC)ccc1-2	.	.	.	.	.
Cc1ccc(C(=O)C(c2ccccc2)N2Cc3ccccc3C2=N)cc1 (stereo unspecified)	.	.	.	65	.
NNc1nc2c(Cl)c(Cl)ccc2s1	.	.	.	.	30
Cc1cccc2c(N)c3c(nc12)N(C)CC3	.	.	.	.	31
CCN1CCN(c2ccc(S(=O)(=O)N3CCCCC3)cc2NC(=O)Cc2c(F)cccc2Cl)CC1	.	.	.	.	.
COc1ccc(CNC(=O)COC(=O)c2cc3ccccc3o2)cc1	/	.	.	.	/
COC1=CC(=O)C(OC)=C(OC)C1=O	/	/	/	120	/
CC(=O)NC1Sc2ccccc2N=C1c1ccccc1 (stereo unspecified)	.	.	.	63	.
CCN1/C(=C/C=C/C=C/c2sc3ccccc3[n+]2CC)Sc2ccccc21	.	.	.	/	37
COc1cc(SC)ccc1C(=O)Nc1ccccn1	.	.	.	.	.
S=C(NCCOCCOCCNC(=S)Nc1ccccc1)Nc1ccccc1	.	.	.	.	28
COc1ccc2[nH]c(C)c(C(=O)CN3CCN(C/C=C/c4ccccc4)CC3)c2c1	.	.	.	.	.
COc1cc(/C=C2\C(=N)N3N=CSC3=NC2=O)ccc1OS(=O)(=O)c1ccccc1[N+](=O)[O-]	.	.	.	.	29
Cn1c(=O)[nH]c(=O)c2c1nc(N/N=C/C(Br)=C/c1ccccc1)n2CCO	.	.	.	.	30.2
